Test results as given in PubChem BioAssay AID720604 (Broad Institute, 2013).
Results with a measured potency or affinity are listed apart. Records with an inconclusive call do not appear. The source made the active and inactive calls.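 Rule for the calls: active = compound lowering viability with a fitted half-effect dose within twice the top dose in every timed run; inconclusive = timed runs disagree on the call; inactive = inactive in every run, including a rising signal.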

Assay: HUVEC endothelial cell viability loss, dose response, cytotoxicity control for HRAS target identification, CellTiter-Glo ATP luminescence, 8/24/48 h, dry powder (AID 720604)
Settings: 8-48 h; series mostly up to 35 µM

Cc1onc(C(=O)N2CCN(C(c3ccncc3)c3ccncc3)CC2)c1[N+](=O)[O-]
outcome: inactive

Cc1onc(C(=O)N2CCN(C(c3ccc(Cl)cc3)c3ccc(Cl)cc3)CC2)c1[N+](=O)[O-]
outcome: inactive
